# Results with a measured potency or affinity are listed apart. A number with no mark means an inactive call. The source made the active and inactive calls.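 How the source made its calls: active means falling luciferase signal whose fitted half-maximal concentration is at most twice the top tested dose; inconclusive means flat inhibition between 30 and 70% or a poor curve fit; inactive means the rest.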
# Assay: off-target signal loss in HeLa-CEM21 co-culture – HeLa F-luc CTL cells, cherry-picked, counter-screen for HIV-1 Env fusion inhibitor project, dose response (AID 652040);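 further: 0% = median of neutral control wells and -100% = doxycycline 40 µg/mL wells; more negative values mean stronger loss of luciferase signal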
# Details: HeLa-F-luc CTL cells with CEM21, firefly luciferase counterscreen; series mostly up to 35 µM
Compound,outcome,"activity change, negative = inhibition"
C=CCN1C(=S)CC(c2ccccc2)=Nc2ccccc21,inactive,
O=C(N/N=C/c1ccc(-n2ccnc2)cc1)c1cccs1,inactive,
CCc1nc(N2CCCCC2)c2oc3ccccc3c2n1,inactive,
O=C(NCc1ccccc1)[C@@H]1CCCN1C(=O)[C@@H]1CCCN1C(=O)c1cccc2ccccc12,inactive,
CCOC(=O)[C@@H]1[C@H]2COc3cc(OC)ccc3[C@H]2N2C(=O)N(c3cccc(F)c3)C(=O)[C@@]12C,inactive,
CC1(C)N=C(N)N=C(N)N1CCCCc1ccccc1,inactive,
Cc1ccc(-c2nnc(N3CCN(C(=O)COc4ccccc4)CC3)c3ccccc23)cc1,inactive,
CCCCNC(=O)C[C@H]1C[C@@]2(C(=O)OC)C(=C[C@H](C(C)(C)C)O[C@@H]2C)N(Cc2ccc3c(c2)OCO3)C1=O,inactive,
Cc1ccccc1OCCCCn1cnc2ccccc21,inactive,
O=C(c1ccc(Cl)s1)N1CCN(c2nc3ccccc3s2)CC1,inactive,
COc1ccc(Nc2ncc(C(=O)N3CCN(c4ccc(F)cc4)CC3)c3ccccc23)cc1,inactive,
Cc1nc2ccc(NC(=O)c3ccc(Cl)c(S(=O)(=O)N(C)c4ccccc4)c3)cc2s1,inactive,
COc1ccccc1N1CCN(Cc2ccc(O)c3ncccc23)CC1,,166% [at 8 µM]
O=C(c1ccccc1)N1CCC(c2nc(-c3ccc(S(=O)(=O)NCC4CCCO4)cc3)no2)CC1 (centres undefined),inactive,
CCOC(=O)CN1CCCc2nc(C)c(C)cc21,inactive,
C=C(C)CN(CC)c1nc(N)c2c(N)nc3c(c2c1C#N)CC(=O)N3C12CC3CC(CC(C3)C1)C2,inactive,
CCNC1CCC(Nc2ccnc3cc(Cl)ccc23)CC1 (centres undefined),inactive,
Cc1cc(Cl)c(S(=O)(=O)N2CCCC2)cc1OCC(=O)NC1CCCCC1,inactive,
Cc1cc(N2CCN(c3nc4ccccc4s3)CC2)n2ncnc2n1,inactive,
CCC(=O)N(C)C(c1ccccc1Cl)c1nnnn1-c1c(C)cccc1C (centres undefined),inactive,
COc1ccccc1CN(C)C(=O)CN1CCN(C(=O)c2cccs2)CC1,inactive,
CC(C)n1c(NCCc2ccccc2)nc2c1c(=O)n(C)c(=O)n2C,inactive,
N#Cc1c(NCc2ccccc2)ccnc1NCc1cccnc1,inactive,
COc1cc(-c2c(-c3cc(OC)c(OC)c(OC)c3)noc2C)ccc1F,inactive,

# Source: PubChem BioAssay AID652040 (Broad Institute, 2013)
